Source: PubChem BioAssay (National Center for Advancing Translational Sciences (NCATS))
Rows were chosen to be rich in hits. Some 2.8% of all compounds tested hit in one or more screens of this group.
Akt phos inh: HTS Assay for Inhibitors of Akt Phophorylation: Primary Screen. Neuro2A IGF-stimulated pAkt S473 HTRF, 20 min; active compounds read low. activity change, % for hits at 50 µM. 360,000 tested, 0.32% active; in the data active means activity change below about -80%; inconclusive means mostly about -51% to -80%; further: on the % scale 0 is the no-effect control and ±100 the full control effect
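Neuro2A cells in DMEM with 0.5% FBS, overnight at 37 deg C, given compound at single 50 µM final, then IGF (6 nM final) for 20 min at 37 deg C. Lysed; phospho-Akt Ser473 by HTRF after 24 h, 665/615 ratio.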
DRD3 antagonist: qHTS of D3 Dopamine Receptor Antagonist: qHTS; D(3) dopamine receptor (Homo sapiens), P35462; D3R cells, DiscoveRx beta-arrestin luminescence, antagonist mode; active compounds read low; max response, negative = inhibition, %; 360,000 tested, 2.5% active; AID 652054, 2013; in the data active means max response below about -50%; inconclusive means no clear call, values can overlap the other calls; further: on the % scale 0 is the no-effect control and ±100 the full control effect
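Cells expressing the human receptor were seeded at 1500 cells/well, incubated overnight at 37 degrees C in 5% CO2, then exposed to library compounds with dopamine controls for 90 minutes at 37 degrees C before luminescent detection.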
RGS4 inhibitor: Inhibitors of Regulator of G Protein Signaling (RGS) 4: qHTS; Transcreener GDP fluorescence polarization, RGS4-accelerated GTP hydrolysis; Potency, µM (series often up to 114 µM), inactives show at the highest dose activity change, negative = inhibition, actives largely listed as inhibitors; Regulator of G-protein signaling 4 (Homo sapiens), P49798; 390,000 tested, 0.039% active; AID 504845, 2011; active means well fitted inhibition curve with a large enough effect; inconclusive means small, poorly fitted or top-dose-only effect; inactive means no such curve, though single readings can be large or run the other way; further: potency means the concentration at half of the fitted maximal effect; on the % scale 0 is the no-effect control and ±100 the full control effect; nearly all actives have a fitted effect of over 75% in size
Target sequence (P49798 whole entry, looked up): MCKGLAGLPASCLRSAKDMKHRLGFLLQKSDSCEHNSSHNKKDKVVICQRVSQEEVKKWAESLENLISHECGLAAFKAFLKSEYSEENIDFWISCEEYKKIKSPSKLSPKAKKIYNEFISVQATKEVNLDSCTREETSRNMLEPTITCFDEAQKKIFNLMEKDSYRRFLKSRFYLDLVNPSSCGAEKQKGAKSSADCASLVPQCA
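MLSMR compounds (23 nl, pin-transferred) preincubated 10 min at room temperature with a 500nM (2x) first reagent, then RGS4 at 900nM (2x) plus Transcreener GDP mix added; fluorescence polarization (620/688 nm) read before and after 90 min at 30 °C.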
LDHA inh: qHTS assay for inhibitors of human lactate dehydrogenase; L-lactate dehydrogenase A chain (Homo sapiens), P00338; purified LDHA, NADH/diaphorase-resazurin fluorescence; active compounds read low; activity change, % (values are at about 110 or 230 µM); 480,000 tested, 0.15% active; AID 1347041, 2019; in the data active means activity change below about -30%; inconclusive means mostly about -25% to -30%;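 further: plate controls were DMSO wells for no effect and wells without enzyme for full effect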
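Resorufin fluorescence (ex540/em590), read at 0 and 20 min after diaphorase/resazurin addition, reports the NADH left after a 5 min room-temperature reaction of 2 nM human LDH5 with 0.06 mM NADH and 0.2 mM pyruvate.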
D3 ag: qHTS of D3 Dopamine Receptor Agonist: qHTS | D3R DiscoveRx beta-arrestin cells, luminescence, 90 min | max activation, % | 410,000 tested, 0.58% active; in the data active means max activation above about 30%; further: 0% is about no effect
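Cells at 1500/well, incubated overnight, then treated with pinned compounds (dopamine as control) for 90 min at 37 degrees C. DiscoveRx reagent added for 30 - 60 minutes at room temperature; luminescence read.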
PI4K2A inh: qHTS for small molecular inhibitors of PI4K2A. Phosphatidylinositol 4-kinase type 2-alpha (Homo sapiens), Q9BTU6. purified PI4K2A, ADP-Glo luminescence, 1 h; active compounds read low. activity change, negative = inhibition, % at 76.9 µM. 420,000 tested, 0.13% active. AID 1346378, 2018; in the data active means activity change below about -50%; inconclusive means mostly about -30% to -49%;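 further: -100% = wells without enzyme as full effect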
Target sequence (Q9BTU6 whole entry, looked up): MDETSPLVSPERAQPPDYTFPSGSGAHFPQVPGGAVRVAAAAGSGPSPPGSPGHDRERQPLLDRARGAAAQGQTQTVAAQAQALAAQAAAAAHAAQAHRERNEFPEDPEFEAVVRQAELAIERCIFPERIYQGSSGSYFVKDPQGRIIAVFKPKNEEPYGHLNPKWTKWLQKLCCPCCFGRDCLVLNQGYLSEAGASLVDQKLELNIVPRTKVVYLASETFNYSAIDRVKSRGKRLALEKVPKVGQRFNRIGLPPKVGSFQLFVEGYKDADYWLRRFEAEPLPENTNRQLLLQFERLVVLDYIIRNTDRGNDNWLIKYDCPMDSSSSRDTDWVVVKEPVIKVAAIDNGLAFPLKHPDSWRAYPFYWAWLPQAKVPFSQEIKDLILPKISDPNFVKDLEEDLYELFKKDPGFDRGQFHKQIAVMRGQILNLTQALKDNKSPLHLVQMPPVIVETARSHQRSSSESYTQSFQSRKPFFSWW
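Compounds are screened against recombinant PI4K2A using PI as substrate and ATP, the latter dispensed at 300 microM. Reactions run one hour at ambient temperature before ADP-Glo detection; full inhibition defined by wells lacking enzyme.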
* = called active by the depositor; [ ] = remark or other dose.

CC(C)c1ccc(-c2nc3cc(NC(=O)c4cccnc4)ccc3o2)cc1 was read as LDHA inh 7.
For CC(C)Oc1ccc(CN2CCC2(C)C(=O)Nc2cccc3cccnc23)cc1 (stereo not drawn) the results were Akt phos inh inactive, DRD3 antagonist -92*, LDHA inh -3, D3 ag -22 and PI4K2A inh 0.
Screening NS(=O)(=O)c1ccc(NC(=O)CCc2nc3ccccc3c(=O)[nH]2)cc1 returned LDHA inh 6.
For COc1ccc(CCNC(=O)COC(=O)c2cnc(C)cn2)cc1 the results were Akt phos inh -109%*, DRD3 antagonist 14, RGS4 inhibitor 0%, LDHA inh -4, D3 ag 5 and PI4K2A inh -7.
For CC12CC3CC(C)(C1)CC(c1ccc(O)cc1)(C3)C2 the results were LDHA inh 2.
For CCc1nc2c(OCc3ccc(F)cc3)cccn2c1N(C)C(=O)c1ccco1 the results were Akt phos inh inactive, DRD3 antagonist -10, LDHA inh -7, D3 ag -16 and PI4K2A inh 3.
Cc1ccc([N+](=O)[O-])c(OCCN2CCNCC2)c1 was read as Akt phos inh inactive, DRD3 antagonist -62*, RGS4 inhibitor -27%, LDHA inh -7, D3 ag 27 and PI4K2A inh 1.
`CCCCn1c(N)c(S(=O)(=O)c2ccc(C)cc2)c2nc3ccccc3nc21` gave Akt phos inh inactive, DRD3 antagonist 11, RGS4 inhibitor 5%, LDHA inh 5, D3 ag 32* and PI4K2A inh -3.
Cc1oc(=O)c(NC(=O)c2ccccc2)cc1C(N)=O was read as Akt phos inh inactive, DRD3 antagonist 15, RGS4 inhibitor -15%, LDHA inh 2, D3 ag 0 and PI4K2A inh -3.
COC(=O)NNC(=S)Nc1cc(OC)ccc1OC was read as Akt phos inh inactive, DRD3 antagonist -141*, RGS4 inhibitor -24%, LDHA inh 1, D3 ag -4 and PI4K2A inh 0.
Cc1ccc(S(=O)(=O)N2CCOCC2)cc1NC(=O)CNCc1cccnc1 was read as Akt phos inh inactive, DRD3 antagonist 21, RGS4 inhibitor -10%, LDHA inh -40*, D3 ag 80* and PI4K2A inh 4.
Screening COc1ccccc1N1CCN(CCCN2C(=O)C3CCCCN3C2=O)CC1 (stereo not drawn) returned Akt phos inh inactive, DRD3 antagonist -66*, RGS4 inhibitor 3%, LDHA inh -1, D3 ag -12 and PI4K2A inh 0.
`COc1cc(OC)cc(-c2sc3ccc(OC)cc3c2C#CC2(N)CCCCC2)c1` gave Akt phos inh inactive, DRD3 antagonist 64, RGS4 inhibitor -8%, LDHA inh 1, D3 ag 36* and PI4K2A inh -2.
For COC(=O)C[C@H]1c2cc(F)ccc2S(=O)(=O)N1Cc1ccccc1 the results were Akt phos inh inactive, DRD3 antagonist 8, RGS4 inhibitor -12%, LDHA inh -2, D3 ag -4 and PI4K2A inh -60*.
CCN1C(=O)NC2=C(C(=O)c3ccccc32)C1c1ccccc1F (stereo not drawn) was read as Akt phos inh inactive, DRD3 antagonist -62*, RGS4 inhibitor -19%, LDHA inh -3, D3 ag -5 and PI4K2A inh 5.
`CCOC(=O)[C@@H](CCc1ccccc1)N[C@@H](C)C(=O)N1CCC[C@H]1C(=O)O` gave PI4K2A inh -4.
Screening CCOC(=O)Cc1csc(SCC(=O)NC(C)CC)n1 (stereo not drawn) returned LDHA inh -1.
Screening CCC(C)[C@H](NC(=O)NCc1ccccc1)C(=O)OC (stereo partly drawn) returned LDHA inh -1.
Cc1nc2cc(NC(C)C(=O)Nc3ccc(C(N)=O)cc3)ccc2o1 (stereo not drawn) was read as LDHA inh 86.
For COC(=O)C(NC(=O)c1ccc(F)cc1)(Nc1ncc(S(=O)(=O)c2ccc([N+](=O)[O-])cc2)s1)C(F)(F)F (stereo not drawn) the results were Akt phos inh inactive, DRD3 antagonist -14, RGS4 inhibitor -2%[11.4 µM], LDHA inh -5, D3 ag -4 and PI4K2A inh -2.
CC1CCN(CCCNC(=O)c2cc3sccc3n2C)CC1 was read as DRD3 antagonist -86*, RGS4 inhibitor 13%, LDHA inh 4, D3 ag -32 and PI4K2A inh -1.
`CCN(CC)CCN(Cc1cc2ccc(C)cc2[nH]c1=O)C(=S)Nc1ccccc1C(=O)OC` gave Akt phos inh inactive, DRD3 antagonist -84*, RGS4 inhibitor -21%, LDHA inh -7, D3 ag -19 and PI4K2A inh -6.
For CCC(CC)C(=O)N(C)c1c(C)nc2c(OCCOc3ccc(F)cc3)cccn12 the results were Akt phos inh inactive, DRD3 antagonist 15, LDHA inh -8, D3 ag 14 and PI4K2A inh 1.
Screening CC1CCN(S(=O)(=O)c2ccc(Oc3ccc([N+](=O)[O-])cc3)cc2)CC1 returned Akt phos inh -81%*, DRD3 antagonist -81*, RGS4 inhibitor 9%, LDHA inh -7, D3 ag -19 and PI4K2A inh 10.
Screening COc1ccccc1/C=N/NC(=O)CC(=O)Nc1ccc(Cl)c(Cl)c1 returned Akt phos inh inactive, DRD3 antagonist -65*, RGS4 inhibitor 18%, LDHA inh -13, D3 ag -2 and PI4K2A inh -8.
For O=C(COC(=O)c1ccc2ccccc2n1)Nc1cccc(S(=O)(=O)NC2=NCCCCC2)c1 the results were Akt phos inh inactive, DRD3 antagonist -5, RGS4 inhibitor -2%[56.9 µM], LDHA inh -2, D3 ag -3 and PI4K2A inh -1.
CC(O)(c1ccc(F)c(F)c1)c1nc(/C=C/c2ccccc2)cs1 (stereo not drawn) was read as Akt phos inh inactive, DRD3 antagonist 0, LDHA inh -3, D3 ag -10 and PI4K2A inh -4.
